Assay results taken from PubChem BioAssay AID2314 (National Center for Advancing Translational Sciences (NCATS), 2010).
Out of some 300,000 compounds screened, about 37,000 (12%) were called active. The full list was thinned out, with actives kept by preference. Values without a mark were called inactive. No stated cut-off is given here; in the data, active means max response mostly above about 13% (no sharp cut-off); inactive means mostly below about 14%.

Assay: Cycloheximide Counterscreen for Small Molecule Inhibitors of Shiga Toxin; further: read at 38.3 µM for the half of the compounds with a filed dose; 0% is about no effect
Details: cell reporter, cycloheximide protein synthesis inhibition counterscreen; stronger effect = higher value

**Q.** For `Cc1cc(Cl)c(S(=O)(=O)NCC2CCCO2)cc1OCC(N)=O` (stereo not given), which max response is on record?
**A.** -0.524%

**Q.** For `CCOC(=O)c1ccc(N/C(=N/S(=O)(=O)c2ccccc2)c2ccccc2)cc1`, which max response is on record?
**A.** 10.2%

**Q.** Which max response does the source give for `Cc1ccccc1C(=O)N1CCC(C(=O)Nc2ccc(S(=O)(=O)N(C)C(C)C)cc2)CC1` here?
**A.** 4.98%

**Q.** With `COc1ccc(-n2nc(C(=O)Nc3cc(OC)c(OC)c(OC)c3)c3ccccc3c2=O)c(OC)c1` as the compound, how does the max response read?
**A.** 7.65%

**Q.** Which max response does the source give for `COc1cccc(NC(=S)N(Cc2ccc(C)cc2)Cc2ccccn2)c1` here?
**A.** 0.648%

**Q.** Which max response does the source give for `Cc1nn(-c2ccccc2)c(C)c1NC(=O)COc1ccc(Cl)cc1Cl` here?
**A.** -1.6%

**Q.** Which max response does the source give for `CCOc1cc(C2/C(=C(/O)c3ccc(S(=O)(=O)N4CCCCC4)cc3)C(=O)C(=O)N2CCOC)ccc1O` (stereo not given) here?
**A.** -6.09%

**Q.** Which max response does the source give for `N#Cc1c(Cl)nc(-c2cccnc2)nc1-c1ccccc1` here?
**A.** -2.59%

**Q.** With `COc1ccc(C2=NN(C(C)=O)C(c3ccccc3)C2)cc1` (stereo not given) as the compound, how does the max response read?
**A.** 20.9% (active)

**Q.** Which max response does the source give for `Cc1[nH]c2ccccc2c1C(=O)CN1CC(C)CC(C)C1` (stereo not given) here?
**A.** -1.83%

**Q.** For `COc1cc(C(O)c2nc3ccccc3n2C)cc(OC)c1OC` (stereo not given), which max response is on record?
**A.** 0.887%

**Q.** For `Cc1ccc(C)c(C(C)NC(=O)C2CCCO2)c1` (stereo not given), which max response is on record?
**A.** -2.44%

**Q.** For `COc1ccccc1N1CCN(C(=O)C(=O)N/N=C/c2ccccc2F)CC1`, which max response is on record?
**A.** -0.733%

**Q.** For `Cc1cc(C)c[n+](-c2nc3ccccc3nc2[N-]S(=O)(=O)c2cccs2)c1`, which max response is on record?
**A.** -0.756%

**Q.** With `O=C(Cc1cccc2ccccc12)NNC(=O)Nc1ccc(Cl)cc1` as the compound, how does the max response read?
**A.** 28.4% (active)

**Q.** With `CC(NC(=O)COc1cccnc1[N+](=O)[O-])c1ccc(Cl)cc1Cl` (stereo not given) as the compound, how does the max response read?
**A.** -5.73%

**Q.** Which max response does the source give for `OC(COc1ccc2ccccc2c1)Cn1cncn1` (stereo not given) here?
**A.** 8.69%

**Q.** Which max response does the source give for `O=C(C1CCCN(S(=O)(=O)c2ccccc2)C1)N1CCN(c2ccc(F)cc2)CC1` (stereo not given) here?
**A.** 8%

**Q.** Which max response does the source give for `Cc1ccc(Oc2cc(NC(=O)CCCn3nc(C)c([N+](=O)[O-])c3C)cc([N+](=O)[O-])c2)cc1` here?
**A.** 6.56%

**Q.** Which max response does the source give for `C/C(=C\c1ccccc1)C1NC(=O)c2c(sc3c2CCCC3)N1` (stereo not given) here?
**A.** 36.6% (active)

**Q.** With `O=C(O)c1cccnc1NC1CCCC1` as the compound, how does the max response read?
**A.** -2.86%

**Q.** For `O=c1[nH]c(/C=C\c2cccc(C(F)(F)F)c2)nc(O)c1[N+](=O)[O-]`, which max response is on record?
**A.** -0.44%

**Q.** Which max response does the source give for `C=C(C)COc1ccc(-c2ncncc2-c2ccc(OC)cc2)c(O)c1` here?
**A.** 13.2%

**Q.** With `Cc1cccc(N=C2NN=C(c3c[nH]c4ccccc34)CS2)c1` as the compound, how does the max response read?
**A.** 25.2% (active)

**Q.** With `CCC(=O)Nc1nnc(S(=O)(=O)N(CC(C)C)c2ccccc2)s1` as the compound, how does the max response read?
**A.** 10.1%

**Q.** For `CCc1ccccc1N(CC(=O)NCC1CCCO1)C(=O)CCC(=O)Nc1nccs1` (stereo not given), which max response is on record?
**A.** -4.73%

**Q.** Which max response does the source give for `O=C(NCc1ccccc1)C(c1ccccc1)N(C(=O)c1csnn1)c1ccc(F)cc1` (stereo not given) here?
**A.** -4.47%

**Q.** With `Cc1ccc(CNC(=O)c2ccc(CS(=O)Cc3cccc(Cl)c3)o2)cc1` (stereo not given) as the compound, how does the max response read?
**A.** 5.04%

**Q.** With `O=C1c2ccccc2C(=O)C1c1ccccc1` as the compound, how does the max response read?
**A.** 6.52% (active)

**Q.** For `O=C(NNC(=O)C1CCCC1)c1ccc(F)cc1`, which max response is on record?
**A.** -5.73%

**Q.** For `COc1ccc(/C=C(\NC(=O)c2ccc(OCC(C)C)cc2)C(=O)OCc2ccco2)cc1`, which max response is on record?
**A.** -1.98%

**Q.** Which max response does the source give for `C[C@]1(C(=O)NCCc2c[nH]c3ccccc23)C=C[C@@H](Cc2ccccc2)N1C(=O)c1ccccc1` here?
**A.** 11.9%

**Q.** With `CCOC(=O)Cc1csc(NC(=O)CSc2nc(C)cc(=O)[nH]2)n1` as the compound, how does the max response read?
**A.** -1.4%

**Q.** For `COc1ccc2cc(C(=O)C3CCCN(C(=O)c4sc(C)nc4C)C3)ccc2c1` (stereo not given), which max response is on record?
**A.** 15.7%

**Q.** Which max response does the source give for `O=C(CSCc1ccccc1)Nc1ccccc1` here?
**A.** 54.4% (active)

**Q.** Which max response does the source give for `O=C(CN1C(=O)COc2ccc(Cl)cc21)N1CCOCC1` here?
**A.** -0.636%

**Q.** For `COC(=O)c1ccc(/C=C2/C(=O)Oc3ccccc32)cc1`, which max response is on record?
**A.** -4.87%

**Q.** For `C=Cc1ccc(C(=O)N2CCCC(CCC(=O)N3CCN(c4ccccn4)CC3)C2)cc1` (stereo not given), which max response is on record?
**A.** -3.56%

**Q.** For `CN(C)S(=O)(=O)c1cccc(NC(=S)NCc2ccc3c(c2)OCO3)c1`, which max response is on record?
**A.** 0.966%

**Q.** With `Cc1ccc(NC(=O)CCC(=O)c2ccc(Br)cc2)cc1` as the compound, how does the max response read?
**A.** -1.06%

**Q.** With `O=C(NC1CC1)C(Cc1ccccc1)NS(=O)(=O)c1ccccc1F` (stereo not given) as the compound, how does the max response read?
**A.** -2.2%

**Q.** With `OC(c1ccccc1)C(CN1CCOCC1)c1ccccc1` (stereo not given) as the compound, how does the max response read?
**A.** 6.46%

**Q.** With `COc1ccc(CCN(C(=O)COc2ccccc2)c2nc(-c3ccccc3)cs2)cc1OC` as the compound, how does the max response read?
**A.** 5.03%

**Q.** For `Cc1cccc(OCC(=O)NCCNC(=O)c2cccnc2)c1`, which max response is on record?
**A.** -6.99%

**Q.** For `Clc1c(OCCCn2ccnc2)ccc2ccccc12`, which max response is on record?
**A.** 20.6% (active)

**Q.** For `Cc1snc(SCc2c(F)cccc2Cl)c1C#N`, which max response is on record?
**A.** -2.84%

**Q.** Which max response does the source give for `O=C(CSc1nc2ccccc2s1)Nc1ccc(C(=O)O)cc1` here?
**A.** -4.27%

**Q.** Which max response does the source give for `c1csc(-c2cn3c(n2)SCC3)c1` here?
**A.** 22.4% (active)

**Q.** For `Cc1c(NC(=O)c2cccnc2)c(=O)n(-c2ccccc2)n1C`, which max response is on record?
**A.** -2.61%

**Q.** With `Cc1cccc(NC(=O)c2cccnc2Cl)n1` as the compound, how does the max response read?
**A.** 24.1% (active)

**Q.** Which max response does the source give for `Cc1ccc(C(=O)N/C(=C/c2ccco2)C(=O)NCCc2c[nH]c3ccccc23)cc1C` here?
**A.** 15.8% (active)

**Q.** With `Fc1ccc2nc(N3CCCCC3)sc2c1` as the compound, how does the max response read?
**A.** 29.6% (active)

**Q.** For `CCOc1ccccc1NC(=O)C1CCCN(S(=O)(=O)c2ccccc2)C1` (stereo not given), which max response is on record?
**A.** -1.93%

**Q.** Which max response does the source give for `Cc1cccc2nc(CNc3ccc(F)cc3)cn12` here?
**A.** 33.7% (active)

**Q.** With `COC(=O)c1ccccc1NC(=O)Cc1ccccc1OC` as the compound, how does the max response read?
**A.** -2.67%

**Q.** With `CC(=O)c1sc(NC(=O)CCCOc2ccccc2C)nc1C` as the compound, how does the max response read?
**A.** 1.03%

**Q.** Which max response does the source give for `O=C(/C=C/c1cccc(C(F)(F)F)c1)N1CCN(c2ccccn2)CC1` here?
**A.** 2.61%

**Q.** With `CCOc1ccc(S(=O)(=O)Nc2nc3cc(OC)ccc3s2)cc1` as the compound, how does the max response read?
**A.** -4.35%

**Q.** For `CCCOC(=O)Nc1ccccc1C(N)=O`, which max response is on record?
**A.** -2.21%

**Q.** Which max response does the source give for `COC(=O)CCSc1cc([N+](=O)[O-])cc2c1c(C1OCCS1)nn2-c1ccccc1` (stereo not given) here?
**A.** -3.43%
